We go through 13 compounds from PubChem BioAssay (NCI).

Compounds without any hit were thinned out: in the full panel of roughly 83,000, 20% have a hit.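 Treatment: one concentration, 48 hours, 96-well format. Scoring: percent growth, with anything below 10 considered active.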 Unmarked numbers belong to inactive results. The source made the active and inactive calls.

Among the test systems are HCT-15 colon; HT29 colon; SNB-75 CNS; SNB-19 CNS; U251 CNS; PC-3 prostate; SK-MEL-5 melanoma; UACC-62 melanoma; LOX IMVI melanoma; SK-MEL-28 melanoma.
What all share (assay): NCI-60 one-dose screen, 48 h (100 = growth as untreated, 0 = no growth, -100 = all killed)
Holding throughout (conditions): 10 µM unless noted

For the compound `COc1cccc2c(=O)c3c(sc12)c(N1CCNCC1)nc1ccccc13`, the growth was 37.3% in the assay on HCT-15 colon; 0.0883% (active) in the assay with HT29 colon; 79.2% in the assay with SNB-75 CNS; 80% in the assay on SNB-19 CNS; 12.2% with U251 CNS; 68.3% in the assay with PC-3 prostate. In addition, the growth in the assay on SK-MEL-5 melanoma was 95.3%; in the assay with UACC-62 melanoma, 105%; in the assay with LOX IMVI melanoma, -29.3% (active); in the assay on SK-MEL-28 melanoma, 107%.
Take `COc1c(B(O)O)cc(F)cc1-c1nc2ccc3[nH]ncc3c2c2c1CCCC2`: the growth in the assay on HCT-15 colon was 3.63% (active); in the assay with HT29 colon it was 13%; in the assay on SNB-75 CNS, -94.5% (active); with SNB-19 CNS, 11.3%; in the assay with U251 CNS, 11.8%; in the assay on PC-3 prostate, 13.3%. Besides, the growth with SK-MEL-5 melanoma is 17.1%; in the assay with UACC-62 melanoma, 20.6%; in the assay on LOX IMVI melanoma, 2.28% (active); with SK-MEL-28 melanoma it was 21.3%.
On to `Cc1cccc2c3c(sc12)C(c1ccc(Cl)cc1)C(C#N)=C(/N=C/c1ccc(Cl)cc1)O3` (stereo not given), for which the growth in the assay on HCT-15 colon is 8.99% (active); in the assay on HT29 colon, 6.06% (active); with SNB-75 CNS it was -3.88% (active); in the assay on SNB-19 CNS it was 23.7%; in the assay on U251 CNS, 24.4%; in the assay with PC-3 prostate, 11%. Also, the growth in the assay with SK-MEL-5 melanoma was 26.4%; in the assay with UACC-62 melanoma, 13.1%; in the assay on LOX IMVI melanoma, 20.9%; with SK-MEL-28 melanoma it was 58.1%.
In the case of `Oc1ccc(-c2nc3ccc4[nH]ncc4c3c3c2CCCC3)c2cccnc12`, the growth was 4.75% (active) with HCT-15 colon; 12.1% in the assay on HT29 colon; -23.1% (active) with SNB-75 CNS; 13.7% in the assay on SNB-19 CNS; -4.46% (active) in the assay with U251 CNS; 7.83% (active) in the assay with PC-3 prostate. In addition, the growth in the assay with SK-MEL-5 melanoma is -4.91% (active); in the assay on UACC-62 melanoma, -11.5% (active); in the assay with LOX IMVI melanoma, 3.42% (active); in the assay with SK-MEL-28 melanoma, 13.3%.
Regarding `COc1cccc(-c2nc(-c3ccc(NC(=O)c4ccccc4)cc3)[nH]c2-c2ccnc(Br)c2)c1`, the growth in the assay on HCT-15 colon was -0.905% (active); with HT29 colon, 10.2%; in the assay on SNB-75 CNS it was 10.7%; in the assay with SNB-19 CNS it was 33.6%; in the assay with U251 CNS, 30.7%; in the assay with PC-3 prostate, 17.6%. The growth is -79.6% (active) in the assay with SK-MEL-5 melanoma, 16.4% in the assay with UACC-62 melanoma, -55.8% (active) in the assay on LOX IMVI melanoma and 37% with SK-MEL-28 melanoma.
Consider `Cc1ccc2c(-c3cc(-c4ccccc4)nc(N)c3C#N)cc(=O)oc2c1`, for which the growth is 105% in the assay on HCT-15 colon; 90.1% in the assay on HT29 colon; 100% with SNB-75 CNS; 94.1% in the assay with SNB-19 CNS; 100% in the assay with U251 CNS; 89.2% in the assay on PC-3 prostate. The growth in the assay on SK-MEL-5 melanoma was 97%; in the assay on UACC-62 melanoma, 90.1%; in the assay on LOX IMVI melanoma, 91.8%; in the assay with SK-MEL-28 melanoma, 105%.
For the compound `CC(=O)CC[C@H]1C(=O)N[C@@H](C(C)C)C(=O)N[C@@H](Cc2cc(O)cc(F)c2)C(=O)N2CCC[C@H](N2)C(=O)O[C@H](/C(C)=C/C=C/C(=O)OC(C)(C)C)C/C=C/C=C/[C@H](O)[C@H](C)[C@H]1O`, the growth is 26.6% in the assay with HCT-15 colon; 29.6% in the assay on HT29 colon; 54.6% in the assay on SNB-75 CNS; 70% in the assay on SNB-19 CNS; 43.3% with U251 CNS; 48.6% with PC-3 prostate. The growth was 51% with SK-MEL-5 melanoma, 52.4% in the assay on UACC-62 melanoma, 48.6% with LOX IMVI melanoma and 59.4% in the assay on SK-MEL-28 melanoma.
For `COc1cc(CNS(=O)(=O)c2ccc(C)cc2)ccc1OCc1cn(-c2ccccc2)nn1`, the growth with HCT-15 colon was 88.2%; with HT29 colon, 103%; with SNB-75 CNS it was 91.9%; in the assay on SNB-19 CNS it was 92.3%; in the assay with U251 CNS, 89.1%; with PC-3 prostate it was 86.7%. The growth in the assay on SK-MEL-5 melanoma was 80.1%; with UACC-62 melanoma, 75.2%; in the assay on LOX IMVI melanoma it was 94.1%; in the assay on SK-MEL-28 melanoma it was 101%.
As to `O=C(CCc1nnc(-c2c(Cl)cccc2Cl)o1)c1nc2ccccc2[nH]1`, the growth in the assay with HCT-15 colon is 81.5%; in the assay with HT29 colon it was 9.39% (active); in the assay on SNB-75 CNS it was 63.4%; in the assay with SNB-19 CNS, 75.1%; in the assay on U251 CNS it was 52.5%; with PC-3 prostate it was 53.1%. The growth with SK-MEL-5 melanoma is 67%; in the assay with UACC-62 melanoma, 42.3%; in the assay with LOX IMVI melanoma it was 55.1%; with SK-MEL-28 melanoma, 82.7%.
With `O=C1c2cccc3cccc(c23)C(=O)N1Nc1nc(N2CCOCC2)nc(N2CCN(c3ccccc3)CC2)n1`, the growth with HCT-15 colon is 33.7%; with HT29 colon, 24.3%; in the assay with SNB-75 CNS it was 21.4%; in the assay with SNB-19 CNS it was 45.6%; in the assay on U251 CNS it was 59.3%; in the assay on PC-3 prostate it was 43.4%. For the same compound, the growth is 4.98% (active) with SK-MEL-5 melanoma, 32.2% in the assay with UACC-62 melanoma, 39.2% in the assay with LOX IMVI melanoma and 52.5% in the assay on SK-MEL-28 melanoma.
For the compound `Cc1cc(-c2cc(C)c(N)cc2C)c(C)cc1N`, the growth is 73% in the assay on HCT-15 colon; 99% in the assay on HT29 colon; 101% in the assay with SNB-75 CNS; 85.2% with SNB-19 CNS; 71.8% in the assay with U251 CNS; 80.5% in the assay with PC-3 prostate. For the same compound, the growth was 81.6% in the assay with SK-MEL-5 melanoma, 75.8% in the assay with UACC-62 melanoma, 75.6% in the assay with LOX IMVI melanoma and 89.3% with SK-MEL-28 melanoma.
Regarding `Cc1c(C(=O)NCCCc2ccccc2)sc2ncc(-c3ccc(Br)cc3)n12`, the growth with HCT-15 colon is 104%; in the assay on HT29 colon, 120%; with SNB-75 CNS it was 98.4%; in the assay on SNB-19 CNS, 101%; with U251 CNS it was 100%; in the assay on PC-3 prostate, 102%. Also, the growth was 101% in the assay on SK-MEL-5 melanoma, 95.7% with UACC-62 melanoma, 99.1% with LOX IMVI melanoma and 104% with SK-MEL-28 melanoma.
Consider `O=C(O)CCC(=O)Nc1nnc(-c2ccccc2)s1`, for which the growth in the assay with HCT-15 colon is 93.7%; with HT29 colon, 106%; in the assay with SNB-75 CNS, 87.8%; in the assay on SNB-19 CNS, 105%; with U251 CNS it was 105%; in the assay with PC-3 prostate it was 94.8%. Further, the growth was 103% in the assay with SK-MEL-5 melanoma, 97.8% in the assay on UACC-62 melanoma, 99.5% in the assay on LOX IMVI melanoma and 107% in the assay with SK-MEL-28 melanoma.
